SENP8 block-1 = blocks human SENP8 cleavage of Nedd8 substrate; AID 602440; inhibition, % at 20 µM; 360,000 tested, 0.64% active; recombinant SENP8, Nedd8 substrate fluorescence; in the data active = inhibition mostly above about 40%, no sharp cut-off; inactive = mostly below about 27%
Target sequence (Q96LD8 whole entry, looked up): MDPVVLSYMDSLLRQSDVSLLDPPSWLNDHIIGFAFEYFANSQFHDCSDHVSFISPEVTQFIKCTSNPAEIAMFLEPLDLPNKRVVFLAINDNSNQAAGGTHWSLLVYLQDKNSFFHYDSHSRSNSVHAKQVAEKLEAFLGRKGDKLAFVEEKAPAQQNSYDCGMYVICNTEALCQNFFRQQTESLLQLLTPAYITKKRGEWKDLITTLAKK
AHR activator = human AHR activation; activation, % at 5 µM; 320,000 tested, 2.5% active; AID 2796; AHR-responsive luciferase reporter cells, luminescence; in the data active = activation above about 47%;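 also: 0% = vehicle wells and 100% = reference agonist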
SENP7 inh = SENP7 protease inhibition; recombinant SENP7, Z-RLRGG-aminoluciferin luminescence, 40 min; inhibition, % at 5 µM; 330,000 tested, 1.5% active; AID 434973;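 active = inhibition above about 50% at the single test dose, limit read from the data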;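 also: plate controls were DMSO with enzyme for no effect and no enzyme buffer wells for full effect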
SENP8 block-2 = inhibitors of human SENP8 protease; Q96LD8; purified SENP8, Z-RLRGG-aminoluciferin cleavage, luminescence; inhibition, % at 10 µM; 330,000 tested, 1.2% active; AID 2540; in the data active = inhibition above about 50%
EBI2 antag = EBI2 (human) antagonism; P32249; EBI2 beta-arrestin recruitment, luminescence, 7a,25-OHC stimulated; inhibition, % at 5 µM; 360,000 tested, 0.81% active; AID 651636; in the data active = inhibition above about 38%;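 also: enzyme fragment complementation signal reports receptor beta-arrestin coupling in cells; 0% = agonist plus DMSO wells and 100% = wells without agonist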
Target sequence (P32249 whole entry, looked up, the tested form may be a part): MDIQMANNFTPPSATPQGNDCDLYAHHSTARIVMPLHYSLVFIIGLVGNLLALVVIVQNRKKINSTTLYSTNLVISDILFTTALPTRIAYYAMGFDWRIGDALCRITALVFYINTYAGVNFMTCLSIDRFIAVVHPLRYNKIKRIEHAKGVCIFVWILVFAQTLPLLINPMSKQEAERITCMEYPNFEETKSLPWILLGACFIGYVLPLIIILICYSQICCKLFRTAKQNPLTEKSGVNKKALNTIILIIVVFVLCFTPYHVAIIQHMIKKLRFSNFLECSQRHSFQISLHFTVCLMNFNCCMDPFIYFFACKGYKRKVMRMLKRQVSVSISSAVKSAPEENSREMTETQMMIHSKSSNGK
SENP6 inh = blocks the human protease SENP6; Q9GZR1; inhibition, % at 10 µM; 330,000 tested, 1.8% active; Recombinant SENP6 catalytic domain, aminoluciferin luminescence;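 active = inhibition above about 50% at the single tested dose, limit read from the data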;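 also: plate controls were DMSO wells with enzyme for no effect and DMSO wells lacking enzyme for full effect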
EBI2 conf = confirmation of human EBI2 receptor antagonists. EBI2 beta-arrestin luminescence, 7a,25-OHC antagonism. inhibition, % at 5 µM. shares compounds with EBI2 antag. 2,400 tested, 29% active;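 active = inhibition of at least 50%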
EBI2 agonist = EBI2 agonism counter-screen; shares compounds with EBI2 antag; EBI2-expressing cells, agonist mode, luminescence, 60 min; 0% vehicle, 100% 7α,25-dihydroxycholesterol control; activation, % at 5 µM; 2,400 tested, under 10 active; AID 652000;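 active = activation of at least 50%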
bGal counter = inhibits E. coli beta-galactosidase, counter-screen for EBI2 antagonists | shares compounds with EBI2 antag | purified beta-galactosidase, luminescent Galacton Star, 15 min | inhibition, % at 5 µM | 2,400 tested, 1% active;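 active = replicate-average signal at least 3 plate SD below neutral wells, shown as high inhibition, flagging enzyme-inhibiting false positives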;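 also: 0% = DMSO wells with enzyme and 100% = wells lacking enzyme; higher means stronger loss of beta-gal luminescence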
An asterisk follows results filed as active; . = no result shown. In the library only some 5% were active in any assay of this set; here they are far more common.

SMILES	SENP8 block-1	AHR activator	SENP7 inh	SENP8 block-2	EBI2 antag	SENP6 inh	EBI2 conf	EBI2 agonist	bGal counter
CCn1c(=S)sc2c(=O)n(CC(=O)NCCCc3ccccc3)c(C)nc21	19.1	1.1	8.0	-4.5	-0.9	-17.6	.	.	.
Clc1ccccc1OCCCn1ccnc1	13.8	12.6	-0.5	-4.0	-7.4	-0.9	.	.	.
O=C(Nc1ccc2c(c1)OCO2)N1CCN(S(=O)(=O)c2ccc(Cl)cc2)CC1	23.5	37.1	4.8	5.0	48.4*	-1.6	26.9	-1.2	-13.3
S=c1[nH]c(-c2ccc(Br)cc2)cn1CCc1ccccc1	-18.4	15.6	7.8	1.1	56.6*	-14.3	40.8	1.7	-0.9
O=C(Nc1ccc2c(c1)OCO2)N1CCN(c2cccc(C(F)(F)F)c2)CC1	9.6	7.3	1.7	-3.3	-2.0	-13.2	.	.	.
CCCn1c(NC(=O)c2ccc(Br)cc2)nc2ccccc21	-111.7	13.4	-0.1	1.2	9.8	-10.2	.	.	.
Oc1ccccc1/C=N/n1c2ccccc2c2ccccc21	2.6	19.9	-4.4	-0.7	-12.2	-15.9	.	.	.
NNC(=O)c1cc2c(ccc3ccccc32)o1	-123.4	8.1	-3.1	-8.4	-11.0	-2.2	.	.	.
CC1(C(=O)Nc2cccc3ncccc23)CCN1C(=O)Cc1ccc(-c2ccccc2)cc1 (stereo unspecified)	-278.0	.	.	.	69.0*	.	35.3	-1.7	-5.6
CCOC(=O)C1=C(O)C(=O)N(c2ccc(S(N)(=O)=O)cc2)C1c1ccc(Br)cc1 (stereo unspecified)	-263.7	1.6	6.7	2.6	-2.6	7.9	.	.	.
c1ccc2cc(N3CCCCC3)ccc2c1	-483.0	.	.	.	-11.2	.	.	.	.
O=C1C(Cc2ccccc2)Nc2ncnc(N3CCN(c4ccccc4)CC3)c2N1Cc1ccc(Br)cc1 (stereo unspecified)	-4.4	0.3	4.0	9.7	74.8*	-2.7	70.6*	-4.0	41.3*
COc1ccc(-c2nnc(-c3ccc(C)cc3)o2)cc1	-38.5	2.1	16.3	14.0	21.2	2.9	.	.	.
COc1ccc(C(=O)/C=C/c2ccc(OC(=O)c3cc(OC)c(OC)c(OC)c3)cc2)cc1	14.0	5.0	-5.2	-4.3	45.0*	12.3	10.4	0.7	7.6
OCCCNc1ncnc2c1ncn2[C@H]1CN(Cc2cccs2)C[C@@H](CO)O1	0.6	.	.	.	-0.8	.	.	.	.
Cc1ccc(CN2C(=O)C(Cc3ccccc3)Nc3ncnc(N4CCN(c5ccccc5)CC4)c32)cc1 (stereo unspecified)	-2.3	2.1	-3.9	3.9	59.9*	9.7	61.7*	-3.2	37.4*
Cc1cc(C#N)c(C)c(SCc2[nH]nc3c2C(c2ccccc2)C(C#N)=C(N)O3)n1 (stereo unspecified)	9.9	2.7	-12.5	-13.4	67.7*	-29.4	54.8*	-0.2	6.7
Cc1ccc(Cl)cc1N1CCN(C(=O)COc2ccc3c(c2)CCC3)CC1	9.5	2.9	1.0	-0.1	77.5*	-17.5	42.1	-0.9	-13.0
O=C(/C=C/c1ccc(Cl)cc1)N1CCN(c2ccc([N+](=O)[O-])c(N3CCOCC3)c2)CC1	23.5	0.8	.	.	96.3*	.	88.5*	1.2	0.4
CCCNC(=O)c1ccccc1NC(=O)c1ccc2c(c1)NC(=O)C(C)S2 (stereo unspecified)	-21.3	9.4	-0.3	-0.2	2.5	2.0	.	.	.
CC1(C)Cc2c(C#N)c(SCCC#N)nc(N3CCOCC3)c2CS1	-40.3	-0.2	-1.0	-1.9	69.5*	-3.9	39.3	-0.4	1.8
O=C(NN=Cc1c[nH]c2ccccc12)NN=Cc1c[nH]c2ccccc12	7.9	.	.	.	74.2*	.	62.0*	1.2	5.3
Cc1cc2oc(C(=O)NCCc3ccc(S(N)(=O)=O)cc3)c(C)c2cc1C	6.9	-1.0	5.3	2.5	-13.1	-19.5	.	.	.
O=C(Oc1ccc(Cl)c2cccnc12)c1cccc([N+](=O)[O-])c1	21.2	24.0	1.7	3.6	53.6*	-3.3	22.0	1.2	10.1
O=C(COc1ccc2ccccc2c1)Nc1ccc(S(=O)(=O)N2CCCCCC2)cc1	-19.1	14.7	4.1	4.3	55.9*	-4.2	12.4	0.8	9.4
SMILES	SENP8 block-1	AHR activator	SENP7 inh	SENP8 block-2	EBI2 antag	SENP6 inh	EBI2 conf	EBI2 agonist	bGal counter
COc1ccc(NC(=O)c2cc(S(=O)(=O)N3CCCC3)ccc2C)cn1	8.8	1.5	-6.1	-9.5	-0.6	2.9	.	.	.
N#Cc1cc2c(nc1SCC(=O)Nc1sc3c(c1C#N)CCC3)CCCCCC2	17.0	4.0	-9.1	-7.9	46.9*	-12.1	18.8	0.6	6.1
Oc1ccc(/C=N/Nc2nc(-c3cccnc3)nc3ccccc23)c(O)c1	-329.7	7.3	9.7	4.9	-1.2	12.1	.	.	.
CCOc1ccc(S(=O)(=O)c2c(C(=O)c3ccccc3)cnc3cc4c(cc23)OCCO4)cc1	-444.2	0.2	-0.2	7.2	51.9*	-4.8	24.7	-0.8	-11.2
CCc1nnc(NC(=O)[C@@H](NS(=O)(=O)c2ccc3c(c2)OCCO3)C(C)C)s1	9.9	.	.	.	-8.0	.	.	.	.
CCc1nc2ccc(C(=O)NCCOc3ccc(OC)cc3)cn2c1N(C)Cc1ccc(OC)cc1	-7.6	.	.	.	62.5*	.	39.6	-1.2	-13.7
CCOC(=O)C1(CC2CCCCO2)CCN(C(=O)Nc2ccc(SC)cc2)CC1 (stereo unspecified)	11.0	2.2	-6.6	-12.3	40.4*	-39.3	18.8	0.7	2.2
CSCCNC(=O)C1(C)CCN1C(=O)C/C=C/c1ccccc1 (stereo unspecified)	31.8	.	.	.	2.3	.	.	.	.
Cc1ccc2nc(SCc3nnc(-c4ccccc4)o3)[nH]c2c1	6.7	38.3	6.3	-3.3	0.6	-8.5	.	.	.
CCOc1ccc(N=CNc2ccc(OCC)cc2)cc1	14.2	1.8	-10.9	-18.2	56.0*	-2.9	48.1	0.2	4.5
CC1COc2ccccc2N1C(=O)c1ccc(Cl)nc1 (stereo unspecified)	8.1	41.0	-3.7	-6.7	-10.7	-18.5	.	.	.
CCOC(=O)C1CCCN(C2=NC(=O)/C(=C/c3ccc(OC)cc3)S2)C1 (stereo unspecified)	-15.8	3.9	3.8	3.5	61.1*	-4.2	37.9	0.7	-2.2
Cc1ccc(NS(=O)(=O)c2ccc(-c3csc(C)n3)s2)c(C)c1	-4.1	3.9	5.5	-1.0	8.7	-11.7	.	.	.
N#Cc1ccc(/C=C\c2nccc3c2[nH]c2ccccc23)cc1	-437.0	40.6	-8.6	0.5	47.8*	-12.2	24.8	1.7	3.2

High-throughput results: PubChem BioAssay, several laboratories
